Experimental findings from the supplement of paper PMC6522484 are described below.

± gives the standard deviation of the averaged measurements.

The test relates to SW480. Kind of test: cell viability (CellTiter-Glo) relative to plate median (fraction of plate median); higher = more viable cells. Conditions: 5 µM; treatment time 24 h; reporter: 7TFP. In outline:
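Stable lentiviral TCF/Wnt firefly luciferase reporters (7TFP or TCF4/Wnt) were present in the colorectal cancer cell lines used. These cells received library compounds at a final 5 µM for 24 h, and parallel plates were read for firefly luciferase or CellTiterGlo luminescence. Each well was normalised to the plate median, and the value reported is the mean of two independent replicates.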
Background: In ATP-based viability assays light output follows the ATP content of the culture.
`CN(C)c1ccc(C(=C2C=CC(=[N+](C)C)C=C2)c2ccc(N(C)C)cc2)cc1` had a cell viability of 0.679 ± 0.013.
Compound `CC1CC2C3CCC4=CC(=O)C=CC4(C)C3(F)C(O)CC2(C)C1C(=O)CO` (stereo not given) had a cell viability of 0.939 ± 0.026.
Regarding `NNCCc1ccccc1`, the cell viability turned out to be 0.98 ± 0.042.
Consider `CCOC(=O)[N-]c1c[n+](N2CCOCC2)no1`, for which the cell viability is 1.02 ± 0.035.
The compound `COC(=O)c1c(C)cc(O)cc1O` displayed a cell viability of 1 ± 0.037.
In the case of `CC(=O)O[C@@H]1CC2C(C)(C)[C@H](O)CC[C@]2(C)C2CC[C@@]3(C)[C@H](c4ccoc4)OC(=O)C4OC43[C@@]21C` (stereo partly drawn) [alpha-DIHYDROGEDUNOL] it was 1.03; in that of `CCOC(=O)[C@@](C)(N)Cc1ccc(O)c(O)c1`, 0.979 ± 0.044; in that of `CC(C)CCCC(C)C1CCC2C3=CCC4CC(O)CCC4(C)C3CCC21C` (stereo not given), 1.02 ± 0.043.
In the case of `NC(=O)NCCC[C@H](N)C(=O)O` it was 1.015 ± 0.0071; in that of `CCCC(=O)Nc1ccc(OCC(O)CNC(C)C)c(C(C)=O)c1` (stereo not given), 0.876 ± 0.1.
In turn, `CC(=O)C1=C(O)C=C2Oc3c(C(C)=O)c(O)c(C)c(O)c3C2(C)C1=O` (stereo in doubt) registered a cell viability of 0.968 ± 0.018.
With `CCc1c(O)cc(C(C)CC)oc1=O` (stereo not given) [Germicidin], the cell viability was found to be 0.965 ± 0.05.
Consider `CS(=O)(=O)CCCCN=C=S`, for which the cell viability amounted to 0.83 ± 0.03.
In the case of `COc1c(N2C[C@@H]3CCCN[C@@H]3C2)c(F)cc2c(=O)c(C(=O)O)cn(C3CC3)c12` it was 1.02 ± 0.069; in that of `COc1cc2c(cc1OC)-c1c(oc3cc(O)cc(O)c3c1=O)CO2`, 0.972 ± 0.0042; in that of `Cn1c(=O)[nH]c(=O)c2[nH]cnc21`, 0.967 ± 0.032.
`NC(=O)NO` displayed a cell viability of 1.09 ± 0.028.
Compound `C[C@H]1COc2c(N3CCN(C)CC3)c(F)cc3c(=O)c(C(=O)O)cn1c23` gave a cell viability of 0.984 ± 0.023.
Take `CCN(CCCc1ccccc1)CCCc1ccccc1`: the cell viability came to 1.08 ± 0.035.
Regarding `OC[C@H]1O[C@@](CO)(O[C@H]2O[C@H](CO)[C@@H](O)[C@H](O)[C@H]2O)[C@@H](O[C@H]2O[C@H](CO)[C@@H](O)[C@H](O)[C@H]2O)[C@@H]1O`, the cell viability came out at 1 ± 0.025.
In turn, `C[C@@H]1C[C@H]2[C@@H]3CCC4=CC(=O)C=C[C@]4(C)[C@@]3(F)[C@@H](O)C[C@]2(C)[C@@]1(O)C(=O)COP(=O)(O)O` displayed a cell viability of 1.01 ± 0.093.
Compound `CC(=O)O[C@]1(C(C)=O)CC[C@H]2[C@@H]3C=C(C)C4=CC(=O)CC[C@]4(C)[C@H]3CC[C@@]21C` had a cell viability of 0.984 ± 0.037.
As to `CC(=O)O[C@@H]1CC2C(C)(C)[C@H](O)C[C@H](O)[C@@]2(C)C2CC[C@]3(C)C(=CC(=O)O[C@@H]3c3ccoc3)[C@]21C` (stereo not given in full), the cell viability was 0.982 ± 0.011.
In turn, `CN(C)c1ccc(O)c2c1C[C@H]1C[C@H]3[C@H](N(C)C)C(O)=C(C(N)=O)C(=O)[C@@]3(O)C(O)=C1C2=O` had a cell viability of 0.943 ± 0.048.
Compound `Cc1cc(/C=C/c2ccc3cc(N(C)C)ccc3[n+]2C)c(C)n1-c1ccccc1` registered a cell viability of 0.852 ± 0.08.
As for `C[C@]12C=CC(=O)C=C1CC[C@H]1[C@@H]3C[C@@H](O)[C@](O)(C(=O)CO)[C@@]3(C)C[C@H](O)[C@@]12F`, the figure is 0.982 ± 0.012.
With `CC(C)=CCc1cccc2c(C[C@@H]3NC(=O)[C@H](C)NC3=O)c[nH]c12` [Terezine D], the cell viability worked out at 0.981 ± 0.084.
Regarding `C#C[C@]1(O)CC[C@H]2[C@@H]3CCc4cc(O)ccc4[C@H]3CC[C@@]21C`, the cell viability stood at 0.9755 ± 0.0092.
In the case of `C=C(C)[C@@H]1CC=C(C(=O)O)CC1`, the cell viability is 0.995 ± 0.035.
On to `CN(C)CCOC(=O)C(c1ccccc1)C1(O)CCCC1` (stereo not given), for which the cell viability is 1 ± 0.013.
